# The supplement of paper PMC9135407
# Where “and” joins values, the source holds several entries; their conditions need not be identical. Identical values can stand only once. Counter-ions that a name gives are not always drawn. In all, about 5,800 compounds went through this assay and about 620 (11%) showed activity. Only a selection was taken, and actives are over-represented in it overall. A number with no mark means an inactive call.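 The calls were made as follows: active = score above a cut-off or among the top three wells of a plate; in these data no inactive exceeds 0.85.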
# System: primary human hepatic stellate cells (donor 1)
# Experiment: scaled lipid accumulation score (0 = DMSO-like, 1 = nortriptyline-like); higher = stronger HSC inactivation (lipid re-accumulation), active = hit call of the paper
# Settings: 48 h
# [1] = library stock concentration: 10 mM
# [2] = library stock concentration: 1 mM
# [3] = library stock concentration: 3.33 mM
# [4] = library stock concentration: 80 uM
# [5] = library stock concentration: 400 uM
# [6] = library stock concentration: 2 mM
smiles,measurement,setting,value
CCCCC(CC)COc1ccc(-c2nc(-c3ccc(OC)cc3)nc(-c3ccc(OCC(CC)CCCC)cc3O)n2)c(O)c1 (stereo not given),scaled lipid accumulation score,[1],≤ 0
"CCCCCC=CCC=CCCCCCCCCCC(=O)O [11(Z),14(Z)-Eicosadienoic Acid]",scaled lipid accumulation score,[2],≤ 0
Cc1cccc(Nc2nc(-c3ccncc3)cs2)c1 [listing 1 of 2 here],scaled lipid accumulation score,[3],0.881 (active)
same,scaled lipid accumulation score,[1],1.24 (active)
Oc1ccc(Nc2nc(-c3ccc(Cl)cc3)cs2)cc1 [Sphingosine Kinase Inhibitor 2],scaled lipid accumulation score,[2],0.058
Cc1cccc(Nc2nc(-c3ccncc3)cs2)c1 [listing 2 of 2 here],scaled lipid accumulation score,[2],≤ 0
Oc1ccc(Nc2nc(-c3ccc(Cl)cc3)cs2)cc1,scaled lipid accumulation score,[4],≤ -0.001
same,scaled lipid accumulation score,[5],≤ -0.001
same,scaled lipid accumulation score,[6],≤ -0.001
same,scaled lipid accumulation score,[3],≤ -0.009
same,scaled lipid accumulation score,[1],0.141 and 0.011
C[C@H]1Oc2cc(cnc2N)-c2c(nn(C)c2C#N)CN(C)C(=O)c2ccc(F)cc21,scaled lipid accumulation score,[4],≤ 0
same,scaled lipid accumulation score,[5],≤ 0
same,scaled lipid accumulation score,[6],0.031
same,scaled lipid accumulation score,[1],≤ 0
C[C@H]1COc2c(C3(N)CC3)c(F)cc3c(=O)c(C(=O)O)cn1c23 [Pazufloxacin],scaled lipid accumulation score,library stock concentration: 6.3 mM,≤ 0
C[C@H]1COc2c(C3(N)CC3)c(F)cc3c(=O)c(C(=O)O)cn1c23,scaled lipid accumulation score,[1],0.025 and ≤ 0
Clc1ccccc1C(c1ccccc1)(c1ccccc1)n1ccnc1 [Clotrimazole],scaled lipid accumulation score,,≤ 0
same,scaled lipid accumulation score,[3],≤ 0
same,scaled lipid accumulation score,library stock concentration: 5.8 mM,≤ -0.001
same,scaled lipid accumulation score,[1],≤ 0
N=C(N)NC(=O)c1nc(Cl)c(N)nc1N,scaled lipid accumulation score,library stock concentration: 18.8 mM,≤ -0.021
N=C(N)NC(=O)c1nc(Cl)c(N)nc1N [Amiloride HCl],scaled lipid accumulation score,[3],≤ 0
same,scaled lipid accumulation score,[1],≤ 0
N=C(N)NC(=O)c1nc(Cl)c(N)nc1N [Amiloride],scaled lipid accumulation score,library stock concentration: 8.7 mM,≤ -0.006
N=C(N)NC(=O)c1nc(Cl)c(N)nc1N [Amiloride hydrochloride dihydrate],scaled lipid accumulation score,,≤ 0
N=C(NC(=O)c1nc(Cl)c(N)nc1N)Nc1ccccc1 [Phenamil],scaled lipid accumulation score,library stock concentration: 16.4 mM,1.07 (active)
N=C(N)NC(=O)c1nc(Cl)c(N)nc1N [Amiloride hydrochloride],scaled lipid accumulation score,library stock concentration: 7.5 mM,≤ -0.001
same,scaled lipid accumulation score,[1],≤ 0
N=C(N)NC(=N)Nc1ccccc1 [1-Phenylbiguanide hydrochloride],scaled lipid accumulation score,[1],≤ 0
CC(=O)Nc1ccccc1 [Acetanilide],scaled lipid accumulation score,[3],≤ 0
same,scaled lipid accumulation score,[1],≤ 0 and 0.04
CS(=O)(=O)O.N=C(NC(=O)c1nc(Cl)c(N)nc1N)Nc1ccccc1 [Phenamil methanesulfonate],scaled lipid accumulation score,[1],1.15 (active)
CCCCCCCCCCCCCCCC(=O)NCCc1ccc(O)c(O)c1 [N-Palmitoyl Dopamine],scaled lipid accumulation score,[2],≤ 0
CC[C@]1(O)C[C@@H]2CN(CCc3c([nH]c4ccccc34)[C@@](C(=O)OC)(c3cc4c(cc3OC)N(C)[C@@H]3C45CCN4CC=C[C@](CC)([C@H]45)[C@H](OC(C)=O)[C@]3(O)C(=O)OC)C2)C1 (stereo not given in full) [Vinblastine],scaled lipid accumulation score,[1],0.956 (active)
CC[C@]1(O)C[C@@H]2CN(CCc3c([nH]c4ccccc34)[C@@](C(=O)OC)(c3cc4c(cc3OC)N(C)[C@H]3[C@@](O)(C(=O)OC)[C@H](OC(C)=O)[C@]5(CC)C=CCN6CC[C@]43[C@@H]65)C2)C1 [Vinblastine],scaled lipid accumulation score,[3],0.782
CCCCC[C@@H](O)/C=C/[C@H]1[C@H](C/C=C\CCCC(=O)O)C(=O)C[C@@H]1O [ent-Prostaglandin E2],scaled lipid accumulation score,[2],≤ 0
CC(C)=CC[C@@H](O)C1=CC(=O)c2c(O)ccc(O)c2C1=O [Shikonin],scaled lipid accumulation score,library stock concentration: 6.9 mM,0.554
same,scaled lipid accumulation score,library stock concentration: 17.3 mM,≤ -0.012
CCCCC[C@H](O)/C=C/[C@H]1[C@H](O)CC(=O)[C@@H]1C/C=C\CCCC(=O)NCCO [Prostaglandin E2 Ethanolamide],scaled lipid accumulation score,[2],≤ 0
CC(C1=C(CCN(C)C)Cc2ccccc21)c1ccccn1 (stereo in doubt) [(S)-(+)-Dimethindene maleate],scaled lipid accumulation score,[1],0.162
CCCCCC(O)/C=C/C=O (stereo not given) [4-hydroxy Nonenal],scaled lipid accumulation score,[2],≤ 0
CNC(=O)c1ccccc1Sc1ccc2c(/C=C/c3ccccn3)n[nH]c2c1,scaled lipid accumulation score,[5],0.07
same,scaled lipid accumulation score,[6],≤ -0.005
same,scaled lipid accumulation score,[1],0.024
CNC(=O)c1ccccc1Sc1ccc2c(/C=C/c3ccccn3)n[nH]c2c1 [Axitinib],scaled lipid accumulation score,[4],≤ -0.001
same,scaled lipid accumulation score,[5],≤ -0.001
same,scaled lipid accumulation score,[6],≤ -0.001
same,scaled lipid accumulation score,[3],≤ 0
same,scaled lipid accumulation score,[1],≤ 0 and ≤ -0.001
Cc1cc(C(=O)Nc2cc(Nc3ccc4c(/C=C/c5ccccn5)n[nH]c4c3)ccc2F)n(C)n1 [listing 1 of 2 here],scaled lipid accumulation score,[5],0.035
same,scaled lipid accumulation score,[6],0.724
Cc1cc(C(=O)Nc2cc(Nc3ccc4c(/C=C/c5ccccn5)n[nH]c4c3)ccc2F)n(C)n1 [listing 2 of 2 here],scaled lipid accumulation score,[1],1.61 (active)
CCCCC[C@H](O)CC[C@@H]1[C@H]2Cc3cccc(OCC(=O)O)c3C[C@H]2C[C@H]1O [Treprostinil],scaled lipid accumulation score,[2],0.05
CCCC(=O)[O-].[Na+] [Sodium Butyrate],scaled lipid accumulation score,[2],≤ 0
CCCCCCCCCCOCCC(=O)O [4-Oxatetradecanoic acid],scaled lipid accumulation score,[2],0.156
C1=N/C2=N/c3ccc(OCCN4CCCC4)c(c3)COC/C=C/COCc3cccc(c3)C(=C1)N2 [Pacritinib],scaled lipid accumulation score,[4],0.184
same,scaled lipid accumulation score,[5],0.686
same,scaled lipid accumulation score,[6],0.473
C1=CCOCc2cc(ccc2OCCN2CCCC2)Nc2nccc(n2)-c2cccc(c2)COC1 [Pacritinib],scaled lipid accumulation score,[1],0.932 (active)
C1=N/C2=N/c3ccc(OCCN4CCCC4)c(c3)COC/C=C/COCc3cccc(c3)C(=C1)N2 [Pacritinib (SB1518)],scaled lipid accumulation score,[3],0.536
same,scaled lipid accumulation score,[1],0.41
Cn1c(N2CCCCS2(=O)=O)nc(C(=O)NCc2ccc(F)cc2)c(O)c1=O,scaled lipid accumulation score,[3],0.024
same,scaled lipid accumulation score,[1],≤ 0
NCCNc1ncc(C(N)=O)c(Nc2cccc(C(F)(F)F)c2)n1 [Syk Inhibitor II],scaled lipid accumulation score,[3],0.589
CC1c2ccccc2CN1CC1=NCCN1 (stereo not given),scaled lipid accumulation score,[1],0.014
CCCCC[C@H](O)/C=C/[C@H]1C2COC(C2)[C@@H]1C/C=C/CCCC(=O)O (stereo not given in full),scaled lipid accumulation score,[2],≤ 0
CC[C@@H](C)Nc1cc(C(=O)NC2CC3CCC(C2)N3c2ccc(C(=O)C3CC3)cn2)c(C)cc1C(N)=O (stereo not given in full),scaled lipid accumulation score,[1],0.853 (active)
CC[C@@H](C)Nc1cc(C(=O)N[C@H]2C[C@H]3CC[C@@H](C2)N3c2ccc(C(=O)C3CC3)cn2)c(C)cc1C(N)=O,scaled lipid accumulation score,[3],0.762
NC(=O)c1ccc[n+]([C@@H]2O[C@H](COP(=O)([O-])OP(=O)(O)OC[C@H]3O[C@@H](n4cnc5c(N)ncnc54)[C@H](OP(=O)(O)O)[C@@H]3O)[C@@H](O)[C@H]2O)c1 [Sodium beta-nicotinamide adenine dinucleotide phosphate],scaled lipid accumulation score,[1],≤ -0.027
CC1Nc2ccc(Cl)cc2S(=O)(=O)N1 (stereo not given),scaled lipid accumulation score,[1],≤ -0.006
CC(=O)c1ncc([C@@H](O)[C@H](O)[C@H](O)CO)[nH]1 [2-Acetyl-5-tetrahydroxybutyl Imidazole],scaled lipid accumulation score,[2],≤ 0
COc1ccc(/C=C/c2nc(NCCCN(C)C)c3ccccc3n2)cc1,scaled lipid accumulation score,[1],0.387
Cc1[nH]c2ccccc2c1CCNCc1ccc(/C=C/C(=O)NO)cc1 [Panobinostat (LBH589)],scaled lipid accumulation score,[3],0.728
same,scaled lipid accumulation score,[1],0.587
O=c1cc(N2CCNCC2)oc2c(-c3ccccc3)cccc12 [listing 1 of 2 here],scaled lipid accumulation score,[1],1.28 (active)
"O=c1cc(N2CCOCC2)oc2c(-c3ccccc3)cccc12 [LY-294,002 hydrochloride]",scaled lipid accumulation score,[1],0.089
O=c1cc(N2CCNCC2)oc2c(-c3ccccc3)cccc12 [listing 2 of 2 here],scaled lipid accumulation score,[3],0.39
O=c1cc(N2CCOCC2)oc2c(-c3ccccc3)cccc12,scaled lipid accumulation score,[2],0.001
same,scaled lipid accumulation score,[3],≤ 0
same,scaled lipid accumulation score,[1],≤ 0 and 0.005
same,scaled lipid accumulation score,library stock concentration: 16.3 mM,≤ -0.012
CC[C@]1(O)C[C@H]2CN(CCc3c([nH]c4ccccc34)[C@@](C(=O)OC)(c3cc4c(cc3OC)N(C)[C@H]3[C@@](O)(C(=O)OC)[C@H](OC(C)=O)[C@]5(CC)C=CCN6CC[C@]43[C@@H]65)C2)C1.O=S(=O)(O)O [Vinblastine sulfate],scaled lipid accumulation score,[1],1.67 (active)
CCC1(O)CC2CN(CCc3c([nH]c4ccccc34)[C@@](C(=O)OC)(c3cc4c(cc3OC)N(C)C3[C@]45CCN4CC=C[C@@](CC)([C@@H](OC(C)=O)[C@]3(O)C(=O)OC)[C@H]45)C2)C1.O=S(=O)(O)O (stereo not given in full) [Vinblastine sulfate salt],scaled lipid accumulation score,[1],0.877 (active)
CCCCCCCCCCCCCCCCCC(=O)OC(CC(=O)O)C[N+](C)(C)C (racemic) [DL-Stearoylcarnitine chloride],scaled lipid accumulation score,[1],0.037
CCCCCCCCCCCCCCCC(=O)OC[C@H](O)[C@H]1OC(=O)C(O)=C1O [Ascorbyl palmitate],scaled lipid accumulation score,library stock concentration: 4.8 mM,0.002
CC(=O)N[C@@H](CCC(=O)O)C(=O)O [Acetylglutamic acid],scaled lipid accumulation score,[1],≤ 0
CCCCN1CCCC1CNC(=O)c1cc(C#N)c2ccccc2c1OC (stereo not given) [Nafadotride],scaled lipid accumulation score,[1],0.668 and 0.214
CS(=O)(=O)c1ccc(-c2nc(-c3ccc(F)cc3)c(-c3ccncc3)[nH]2)cc1,scaled lipid accumulation score,[3],≤ 0
CN(C)CC[C@@H](c1ccc(Br)cc1)c1ccccn1,scaled lipid accumulation score,[1],≤ 0
